# An excerpt weighted towards active compounds, which were near 32% of everything screened.
# PostGolgi yeast – growth inhibition of a yeast mutant, post-Golgi transport screen. post-Golgi transport phenotypic cell assay. inhibition, % at 10 µM. actives 0.9% (n = 98,000). AID 739;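 note: yeast cells grown in 1536-well plates; yeast grown about 18 h at 30C before absorbance read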
# CYP2C19 activ – cytochrome P450 2C19 (human) activation; P33261; recombinant CYP2C19, luciferin-H EGE luminescence; stronger effect = higher value; 0 = fully inhibited enzyme, 1 = untreated enzyme; activation factor at 5 µM; 96,000 tested, under 10 active; AID 1025;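 active = activation factor of at least 2 at 5 µM in the primary screen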;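 note: 0 = wells with 2.5 mM tranylcypromine and 1 = vehicle-only wells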
# CYP2C9 act – increases human cytochrome P450 2C9 activity; AID 1024; activation factor at 5 µM; P11712; actives 1.4% (n = 96,000); recombinant CYP2C9, luciferin-H conversion, luminescence; stronger effect = higher value; factor 1 = untreated enzyme, 0 = blocked;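 active = activation factor of 2 or more for CYP2C9 at a 5 µM dose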;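 note: 0 = sulfaphenazole-blocked wells and 1 = vehicle-only wells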
# Target sequence (P11712 whole entry, looked up): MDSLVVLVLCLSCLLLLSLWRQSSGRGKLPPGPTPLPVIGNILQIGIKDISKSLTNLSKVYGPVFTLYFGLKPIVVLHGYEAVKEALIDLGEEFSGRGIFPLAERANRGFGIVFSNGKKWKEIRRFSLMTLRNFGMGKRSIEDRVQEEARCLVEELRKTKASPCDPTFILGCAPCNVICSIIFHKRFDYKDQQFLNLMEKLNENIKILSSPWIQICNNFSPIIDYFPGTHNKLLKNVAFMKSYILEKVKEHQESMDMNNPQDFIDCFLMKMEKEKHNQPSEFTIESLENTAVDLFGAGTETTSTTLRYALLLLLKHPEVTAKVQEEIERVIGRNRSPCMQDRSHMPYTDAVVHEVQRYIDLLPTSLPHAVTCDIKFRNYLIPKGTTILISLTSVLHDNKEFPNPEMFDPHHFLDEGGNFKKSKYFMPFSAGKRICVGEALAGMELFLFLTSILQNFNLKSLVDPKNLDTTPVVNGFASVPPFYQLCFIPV
# CYP2C19 inhib – human CYP2C19 inhibition. P33261. CYP2C19 Supersomes, luciferin-H EGE luminescence, 30 min. inhibition, % at 5 µM. actives 21% (n = 96,000);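 active = CYP2C19 inhibition above a set limit at 5 µM in the primary screen, cut at about 50% in these data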;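 note: plate controls were negative control wells for no effect and 2.5 mM tranylcypromine positive control for full effect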
# CYP2C9 inh – human CYP2C9 inhibition | actives 20% (n = 96,000) | P11712 | CYP2C9 Supersomes, luciferin-H conversion, luminescence | inhibition, % at 5 µM;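 active = blocking of liver enzyme CYP2C9 beyond about 50% at 5 µM, limit read from the data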
# PostGolgi ctrl – growth of the yeast control strain, post-Golgi counter-screen | efflux-deficient yeast background strain, growth absorbance A615, 16 h | AID 738 | inhibition, % at 10 µM | actives 5% (n = 98,000)
# Active calls of the source: *; x = not tested or not shown. Cut-off read from the data, not from the text of the source, unless noted: active = inhibition above about 30%; inactive = the rest.
SMILES,PostGolgi yeast,CYP2C19 activ,CYP2C9 act,CYP2C19 inhib,CYP2C9 inh,PostGolgi ctrl
CCCN1C2=NS(=O)(=O)CCN2c2ccccc21,-1,1,1.2,-1,-21,-1
Cc1noc(C)c1CSCC(=O)OCC(=O)Nc1sccc1C#N,22,0.6,0.3,38,67*,10
O=C(CSc1nccn1-c1ccc(Cl)cc1)Nc1ccc2c(c1)OCO2,-17,0.3,0.5,69*,54*,6
O=C(CSCc1ccc(F)cc1)N1CCOCC1,-2,0.4,0.8,56*,16,6
Nc1nonc1C(=O)NCCNCc1ccccc1OCc1ccccc1F,-4,0.6,0.8,36,25,31*
COc1cccc(-n2nc(C(=O)O)c3ccccc3c2=O)c1,6,0.5,0.8,50*,20,8
Cc1noc(C)c1S(=O)(=O)NCC(=O)O,5,1,1.1,-2,-8,14
CSc1nnc2c3cc(C)ccc3n(Cc3ccccc3)c2n1,-10,0.9,0.7,8,30,28
O=[N+]([O-])c1ccc(Oc2cccc(F)c2)c2ccncc12,10,0.1,0.2,85*,83*,38*
O=C1CC(C(=O)O)c2ccccc2N1 (configuration not stated),-3,0.9,0.9,5,6,-2
Cc1c(NS(=O)(=O)c2ccc3c(c2)OCCO3)cccc1-c1nc2cccnc2s1,-1,0,0.2,100*,83*,18
NC(=O)NC1CCCc2c1[nH]c1ccc(Cl)cc21 (configuration not stated),-2,0.5,0.1,52*,94*,16
N=c1nc(SCCC(=O)O)ss1,18,1,1,-2,1,0
O=C(c1ccc(C(F)(F)F)cc1)c1c[nH]c(C(=O)NCCCn2ccnc2)c1,-2,0,0.1,95*,88*,7
Cc1ccc(NC(=O)N2CCN(Cc3ccc4c(c3)OCO4)CC2)cc1,-3,0.7,0.2,34,81*,5
O=C(CSc1nc2ccccc2[nH]1)Nc1ccccc1N1CCOCC1,-2,0,0.2,98*,79*,-2
CNC(=O)CN1C(=O)NC2(CCc3ccccc32)C1=O (configuration not stated),22,0.8,0.8,25,16,-9
Cc1cccc(Sc2c(C=O)c3ccccc3n2C)c1,4,0.2,0.2,81*,77*,24
COc1ccc(-c2cc(C(F)(F)F)c(C#N)c(SCC(=O)Nc3ccc(C)cc3)n2)cc1,0,0.9,0.5,12,49,7
C=CCn1c(-c2cccc3ccccc23)n[nH]c1=S,0,0.1,0.5,92*,52*,16
COC(=O)c1cc(NC(=O)Nc2cccc(Cl)c2)ccc1Cl,25,1.1,1.1,-11,-7,41*
COC(=O)CSc1cnc2ccccc2n1,-5,1.1,1.1,-8,-9,32*
Cc1cccc(-c2noc(CN(C(=O)CCc3ccccc3)C(C)C)n2)c1,-3,1,1.1,4,-14,28
COC(=O)c1ccc(C(=O)OC)nc1,-3,0.8,1,21,-4,-3
COC(=O)C(C(=O)OC)C(C[N+](=O)[O-])c1ccc(OC)cc1 (configuration not stated),-1,0.5,1.1,45,-6,-6
SMILES,PostGolgi yeast,CYP2C19 activ,CYP2C9 act,CYP2C19 inhib,CYP2C9 inh,PostGolgi ctrl
O=C(CNC(=O)c1ccco1)OCC(=O)c1cccc2ccccc12,-4,0.9,1.9,5,-91,16
CCOC(=O)C1C(=O)Nc2nc3ccccc3n2C1C(C)C (configuration not stated),-6,0.9,1,6,1,2
COc1ccc2c(c1OC)C(=O)N1C2SC[C@H]1C(=O)NC1CC(C)(C)NC(C)(C)C1 (some centres not stated),18,1,1.1,3,-13,0
Cc1cccc(C2NC(=O)c3c(sc(C)c3C)N2)c1O (configuration not stated),13,1.1,1.6,-5,-59,-1
Brc1ccc(-c2nc3ncccn3c2NC2CCCCC2)o1,4,0.5,0.4,48,56*,45*
COc1ccc(-c2nn(-c3ccccc3)cc2/C=N/N2C(=O)CSC2=S)cc1,86*,0.9,0.7,8,30,85*
Cc1cccc(CSc2nnnn2-c2ccccc2)c1,3,0.6,0.8,39,23,10
CC(NC(=O)c1ccccc1Br)c1nnc(SCc2ccc([N+](=O)[O-])cc2)n1C (configuration not stated),-3,1.1,1,-7,-2,-10
CC(=O)c1cccc(NC(=O)Cc2cccs2)c1,-3,0.7,0.8,30,22,-7
N/C(=N\OS(=O)(=O)c1ccc2ccccc2c1)c1ccncc1,8,0.7,0.3,30,68*,5
Cc1ccc(-c2nnc3ccc(SCC(=O)Nc4cc(C)on4)nn23)cc1,-3,1.1,0.5,-7,50*,3
COC(=O)C(CCSC)NC(=O)c1cccc([N+](=O)[O-])c1 (configuration not stated),-8,0.8,0.9,25,10,-8
Cc1ccc(C(=O)N2CCN(Cc3ccc4c(c3)OCO4)CC2)o1,19,0.5,0.6,50,42,-2
Nc1cc(-c2ccc(Br)cc2)nn1S(=O)(=O)c1cccc2nsnc12,44*,0,0.1,96*,89*,83*
CCC(CC)C(=O)Nc1cccc(C(=O)NCc2ccco2)c1,-5,0.8,0.7,23,33,42*
CCCCOc1cc(C)nc(NCc2ccccc2)n1,28,0.5,0.6,48,36,38*
Cc1ccccc1NC1=C/C(=N\S(=O)(=O)c2cccs2)c2ccccc2C1=O,107*,0.2,0.2,82*,84*,101*
CCOc1ccc(C2=CS/C(=C(\C#N)c3nnc4n3CCCCC4)N2CC)cc1,2,0.5,0.8,54*,18,25
CN(CC(=O)Nc1ccc(F)c(F)c1)S(=O)(=O)c1cccc2nsnc12,3,0.6,0.3,39,70*,-2
O=C(NCCCN1CCOCC1)c1cc2cc(Br)ccc2oc1=O,-17,1,1,-1,-1,9
CS(=O)(=O)N(CCc1ccccc1)CC(=O)N1CCN(Cc2ccccc2)CC1,4,x,x,x,x,7
CC(C)CN(C(=O)COC(=O)Cc1c[nH]c2ccccc12)C1CCS(=O)(=O)C1 (configuration not stated),6,0.7,0.9,28,7,11
Cc1ccc(C(=O)N2CC3(C(C)C)CN(C(=O)c4ccc(C)cc4)CC(C(C)C)(C2)C3=O)cc1,1,0.9,0.9,11,6,8
O=C(CN1CCN(c2ccccc2)CC1)N1N=CCC1c1ccccc1 (configuration not stated),-4,0.7,0.9,32,7,-9
COCCNC(=O)C(c1ccccc1C)N(CCOC)C(=O)Cn1nnc2ccccc21 (configuration not stated),12,0.9,0.9,9,10,8
CCCOc1ccc(-c2nc(C#N)c(NCCCn3ccnc3)o2)cc1,-1,x,x,x,x,6
